This is part of a sample that, as a whole, favours compounds with a hit. Of some 83,000 tested, about 20% had one in any assay.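 Testing used 96-well plates and a 48-hour single-concentration exposure. Example: -40 means 40% of the starting cells died.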 Activity calls are given as the source filed them. Rule for the calls: active = growth percent below 10; inactive = the rest.
Legend:
Test in all cases: NCI-60 one-dose screen, 48 h (100 = growth as untreated, 0 = no growth, -100 = all killed)
Details in all cases: 10 µM unless noted
SK-MEL-2 melanoma = test system: SK-MEL-2 melanoma
EKVX NSCLC = test system: EKVX NSCLC
SN12C renal = test system: SN12C renal
TK-10 renal = test system: TK-10 renal
ACHN renal = test system: ACHN renal
CAKI-1 renal = test system: CAKI-1 renal
A498 renal = test system: A498 renal
CCRF-CEM leukemia = test system: CCRF-CEM leukemia
MOLT-4 leukemia = test system: MOLT-4 leukemia
SR leukemia = test system: SR leukemia
RPMI-8226 leukemia = test system: RPMI-8226 leukemia
OVCAR-8 ovarian = test system: OVCAR-8 ovarian
OVCAR-5 ovarian = test system: OVCAR-5 ovarian
OVCAR-4 ovarian = test system: OVCAR-4 ovarian
SK-OV-3 ovarian = test system: SK-OV-3 ovarian
IGROV1 ovarian = test system: IGROV1 ovarian
OVCAR-3 ovarian = test system: OVCAR-3 ovarian
HS 578T breast = test system: HS 578T breast
NCI/ADR-RES ovarian = test system: NCI/ADR-RES ovarian

Measured: growth

CS(=O)(=O)c1ccc(NC(=O)c2ccccc2)nc1
inactive: SK-MEL-2 melanoma 109% | EKVX NSCLC 109% | SN12C renal 99.1% | TK-10 renal 93.5% | ACHN renal 111% | CAKI-1 renal 106% | A498 renal 92.3% | CCRF-CEM leukemia 74.7% | MOLT-4 leukemia 71.3% | SR leukemia 76.8% | RPMI-8226 leukemia 100% | OVCAR-8 ovarian 107% | OVCAR-5 ovarian 108% | OVCAR-4 ovarian 115% | SK-OV-3 ovarian 94.1% | IGROV1 ovarian 111% | OVCAR-3 ovarian 110% | HS 578T breast 98.1% | NCI/ADR-RES ovarian 110%

COc1ccc2cc(-c3ccnc4c(N=Nc5ccc(Cl)cc5)c(N)nn34)ccc2c1
inactive: SK-MEL-2 melanoma 118% | EKVX NSCLC 114% | SN12C renal 100% | TK-10 renal 102% | ACHN renal 100% | CAKI-1 renal 92.2% | A498 renal 97.2% | CCRF-CEM leukemia 91.6% | MOLT-4 leukemia 100% | SR leukemia 95.2% | RPMI-8226 leukemia 94.9% | OVCAR-8 ovarian 93.9% | OVCAR-5 ovarian 99.7% | OVCAR-4 ovarian 116% | SK-OV-3 ovarian 93.7% | IGROV1 ovarian 102% | OVCAR-3 ovarian 105%

Cc1c(CC(=S)N2CCOCC2)nnn1-c1cccc(C(F)(F)F)c1
inactive: SK-MEL-2 melanoma 111% | EKVX NSCLC 104% | SN12C renal 103% | TK-10 renal 104% | ACHN renal 106% | CAKI-1 renal 93.2% | A498 renal 102% | CCRF-CEM leukemia 103% | MOLT-4 leukemia 102% | SR leukemia 105% | RPMI-8226 leukemia 103% | OVCAR-8 ovarian 104% | OVCAR-5 ovarian 97.8% | OVCAR-4 ovarian 103% | SK-OV-3 ovarian 108% | OVCAR-3 ovarian 110% | HS 578T breast 99.9% | NCI/ADR-RES ovarian 105%

O=C(N/N=C\c1cccc([N+](=O)[O-])c1)N/N=C/c1cccc([N+](=O)[O-])c1
inactive: SK-MEL-2 melanoma 108% | EKVX NSCLC 98% | SN12C renal 96.8% | TK-10 renal 117% | ACHN renal 98.6% | CAKI-1 renal 95.8% | A498 renal 82.3% | CCRF-CEM leukemia 98.7% | MOLT-4 leukemia 106% | RPMI-8226 leukemia 97.1% | OVCAR-8 ovarian 101% | OVCAR-5 ovarian 114% | OVCAR-4 ovarian 105% | SK-OV-3 ovarian 101% | IGROV1 ovarian 107% | OVCAR-3 ovarian 112% | HS 578T breast 97.9% | NCI/ADR-RES ovarian 106%

Nc1nc(N)c(N=Nc2ccccc2)c(-c2ccccc2)n1
inactive: SK-MEL-2 melanoma 85.3% | EKVX NSCLC 51.3% | SN12C renal 56% | TK-10 renal 55.1% | ACHN renal 60.4% | CAKI-1 renal 45.3% | A498 renal 31% | CCRF-CEM leukemia 52.6% | MOLT-4 leukemia 46.6% | SR leukemia 38.7% | RPMI-8226 leukemia 62.5% | OVCAR-8 ovarian 77.5% | OVCAR-5 ovarian 56.9% | OVCAR-4 ovarian 66.4% | SK-OV-3 ovarian 50.6% | IGROV1 ovarian 15.3% | OVCAR-3 ovarian 67.2% | NCI/ADR-RES ovarian 75.1%
active: HS 578T breast 3.4%

COc1cccc(NCc2nnc(Nc3ccc(Cl)cc3)c3ccccc23)c1
active: SK-MEL-2 melanoma -34.4% | EKVX NSCLC -0.284% | TK-10 renal -40.9% | ACHN renal -5.35% | A498 renal -26.8% | CCRF-CEM leukemia -4.42% | MOLT-4 leukemia -27.2% | SR leukemia -24.5% | RPMI-8226 leukemia -28.1% | OVCAR-8 ovarian 3.02% | OVCAR-5 ovarian 8.44% | SK-OV-3 ovarian -11.9% | IGROV1 ovarian 1.51% | OVCAR-3 ovarian -53.6% | HS 578T breast 0.542% | NCI/ADR-RES ovarian -5.42%
inactive: SN12C renal 14.5% | OVCAR-4 ovarian 17.2%

C=CCOC(=O)C1=C(C)N(CC)C(=O)NC1c1c(Cl)n(C)c2ccccc12 (stereo not given)
inactive: SK-MEL-2 melanoma 108% | EKVX NSCLC 98.4% | SN12C renal 102% | TK-10 renal 102% | ACHN renal 82.2% | CAKI-1 renal 61.5% | A498 renal 95% | MOLT-4 leukemia 93.7% | SR leukemia 96.1% | RPMI-8226 leukemia 93.8% | OVCAR-8 ovarian 98.2% | OVCAR-5 ovarian 90% | OVCAR-4 ovarian 103% | SK-OV-3 ovarian 102% | IGROV1 ovarian 98.9% | OVCAR-3 ovarian 108% | HS 578T breast 96.4% | NCI/ADR-RES ovarian 94.1%
active: CCRF-CEM leukemia -28%

CN1CCN(C(=O)[C@@]2(C)CC[C@]3(C)CC[C@]4(C)C(=CC[C@@H]5[C@@]6(C)CCC(=O)NC(C)(C)[C@@H]6CC[C@]54C)[C@@H]3C2)CC1
active: SR leukemia -10.4%
inactive: SK-MEL-2 melanoma 78.3% | EKVX NSCLC 79.6% | SN12C renal 58% | TK-10 renal 79.4% | ACHN renal 69.9% | CAKI-1 renal 42.5% | A498 renal 73.1% | CCRF-CEM leukemia 29% | MOLT-4 leukemia 15.8% | RPMI-8226 leukemia 20.6% | OVCAR-8 ovarian 64.1% | OVCAR-5 ovarian 83.8% | OVCAR-4 ovarian 50.6% | SK-OV-3 ovarian 53.8% | IGROV1 ovarian 63.8% | OVCAR-3 ovarian 57.8% | HS 578T breast 55.2% | NCI/ADR-RES ovarian 59.6%

Cc1c(Cl)cccc1C(=O)Nc1nc2c(s1)CN(C(=O)c1ccc(C(F)(F)F)cc1)CC2
inactive: SK-MEL-2 melanoma 49.9% | EKVX NSCLC 49.5% | SN12C renal 30% | TK-10 renal 64.5% | ACHN renal 25.3% | CAKI-1 renal 22.7% | CCRF-CEM leukemia 16.5% | MOLT-4 leukemia 21.8% | SR leukemia 21.3% | RPMI-8226 leukemia 10.6% | OVCAR-8 ovarian 10.1% | OVCAR-5 ovarian 57.5% | OVCAR-4 ovarian 38.5% | SK-OV-3 ovarian 36.4% | IGROV1 ovarian 17.9% | HS 578T breast 26.8%
active: A498 renal -20.1% | OVCAR-3 ovarian 0.113% | NCI/ADR-RES ovarian 5.22%

O=C(CSc1nnc(-c2cc(-c3ccccc3)nc3ccccc23)n1-c1ccccc1)Nc1ccc(C(=O)/C=C/c2ccc(Cl)cc2)cc1
inactive: SK-MEL-2 melanoma 112% | EKVX NSCLC 88.5% | SN12C renal 85.1% | TK-10 renal 110% | ACHN renal 87.1% | CAKI-1 renal 81.5% | A498 renal 81.5% | MOLT-4 leukemia 68.6% | SR leukemia 80.2% | RPMI-8226 leukemia 66.6% | OVCAR-8 ovarian 93.1% | OVCAR-5 ovarian 90.1% | OVCAR-4 ovarian 91.6% | SK-OV-3 ovarian 94.2% | IGROV1 ovarian 108% | HS 578T breast 89.1% | NCI/ADR-RES ovarian 95.3%

CCN(CC)CCCOc1ccc2ncnc(Nc3ccc(Oc4cccc(C(F)(F)F)c4)c(Cl)c3)c2c1
active: SK-MEL-2 melanoma -14.7% | ACHN renal -13.4% | CAKI-1 renal -24.4% | CCRF-CEM leukemia 1.81% | MOLT-4 leukemia 0.414% | SR leukemia -3.44% | RPMI-8226 leukemia -29.8% | OVCAR-5 ovarian 5.73% | OVCAR-4 ovarian 7.23% | IGROV1 ovarian -52.6% | OVCAR-3 ovarian -34.8% | HS 578T breast -32.8% | NCI/ADR-RES ovarian 2.21%
inactive: EKVX NSCLC 23.4% | SN12C renal 47.1% | TK-10 renal 25.7% | A498 renal 21.3% | OVCAR-8 ovarian 16.9% | SK-OV-3 ovarian 13.4%

Cn1cc(-c2csc(-c3cn(CCCN4CCOCC4)c4ccccc34)n2)c2cccnc21
inactive: SK-MEL-2 melanoma 91.8% | EKVX NSCLC 86.7% | SN12C renal 87.2% | TK-10 renal 86.9% | ACHN renal 93.7% | CAKI-1 renal 92% | A498 renal 55.2% | CCRF-CEM leukemia 62% | MOLT-4 leukemia 59.7% | SR leukemia 58.9% | RPMI-8226 leukemia 59.5% | OVCAR-8 ovarian 82.6% | OVCAR-5 ovarian 84.7% | OVCAR-4 ovarian 97.8% | SK-OV-3 ovarian 102% | IGROV1 ovarian 98.6% | OVCAR-3 ovarian 96.3% | HS 578T breast 88% | NCI/ADR-RES ovarian 91%

NC(=O)c1cccc([C@@H]2O[C@H](CO)[C@@H](O)[C@H]2O)c1
inactive: SK-MEL-2 melanoma 103% | EKVX NSCLC 99% | SN12C renal 94.1% | TK-10 renal 55.5% | ACHN renal 93.1% | CAKI-1 renal 80.9% | A498 renal 86.6% | CCRF-CEM leukemia 11% | SR leukemia 84% | OVCAR-5 ovarian 102% | SK-OV-3 ovarian 28.7% | OVCAR-3 ovarian 70.6% | NCI/ADR-RES ovarian 23.8%
active: MOLT-4 leukemia -1.79% | RPMI-8226 leukemia -25.7% | OVCAR-8 ovarian 9.76% | OVCAR-4 ovarian -20.6% | HS 578T breast 5.46%

Cc1ccc(C(=O)c2ccc(CC(=O)N=Nc3c(O)[nH]c4ccc(Br)cc34)n2C)cc1
inactive: SK-MEL-2 melanoma 91.3% | EKVX NSCLC 74.3% | SN12C renal 85.2% | TK-10 renal 131% | ACHN renal 88.9% | CAKI-1 renal 79.7% | A498 renal 89.3% | CCRF-CEM leukemia 95.4% | MOLT-4 leukemia 86% | SR leukemia 101% | RPMI-8226 leukemia 92.7% | OVCAR-8 ovarian 94.9% | OVCAR-5 ovarian 91.7% | OVCAR-4 ovarian 97.6% | SK-OV-3 ovarian 91.3% | IGROV1 ovarian 77.5% | OVCAR-3 ovarian 105% | HS 578T breast 99.6% | NCI/ADR-RES ovarian 87.7%

Cc1ccc(-c2csc(N(C(=O)N3CCN(c4cc5c(cc4F)c(=O)c(C(=O)O)cn5C4CC4)CC3)c3ccccc3)n2)cc1
active: SK-MEL-2 melanoma -4.42% | SN12C renal 9.07% | ACHN renal 5.63% | CAKI-1 renal 2.42% | A498 renal 7.58% | OVCAR-3 ovarian 7.88% | NCI/ADR-RES ovarian 6.88%
inactive: EKVX NSCLC 20.9% | TK-10 renal 20.6% | CCRF-CEM leukemia 21% | MOLT-4 leukemia 16.6% | SR leukemia 20.2% | RPMI-8226 leukemia 17.6% | OVCAR-5 ovarian 13.2% | OVCAR-4 ovarian 28.4% | SK-OV-3 ovarian 28.2% | IGROV1 ovarian 12.5% | HS 578T breast 33.5%

Cc1ccc(CNc2ccc3nc(CCC(C)C)[nH]c3c2)cc1
inactive: SK-MEL-2 melanoma 107% | EKVX NSCLC 96% | SN12C renal 85.9% | TK-10 renal 113% | ACHN renal 99.3% | CAKI-1 renal 89.1% | A498 renal 97.1% | CCRF-CEM leukemia 93.7% | MOLT-4 leukemia 81.4% | SR leukemia 85.9% | RPMI-8226 leukemia 87.4% | OVCAR-8 ovarian 89.9% | OVCAR-5 ovarian 101% | OVCAR-4 ovarian 85.1% | SK-OV-3 ovarian 100% | IGROV1 ovarian 77.4% | OVCAR-3 ovarian 88.9% | HS 578T breast 96.3% | NCI/ADR-RES ovarian 89.6%

From PubChem BioAssay (NCI)
